# Laboratory results: PubChem BioAssay
# Active and inactive are the calls of the source.
# Experiments:
# [1] = tested on: Plasmodium falciparum Sir2 (PF13_0152, Sir2A); assay: Plasmodium falciparum Sir2A binding compounds – biochemical, small-molecule microarray, 635 nm fluorescence, primary screen (AID 1098); details: fluorescence 635 nm, higher = more signal;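 further: score merges spot fluorescence intensity with its signal-to-noise ratio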
# [2] = probe aDKK1 binding to arrayed compounds – biochemical, biotinylated probe, 635/667 nm fluorescence, primary screen (AID 1099); details: small-molecule microarray, higher = more signal;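 further: score merges 667nm spot fluorescence with signal to noise across triplicate slides; reference of the scale not given here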
# [3] = probe aCHRDL2 binding to arrayed compounds – biochemical, biotinylated probe, 635/667 nm fluorescence, primary screen (AID 1100); details: small-molecule microarray, higher = more signal
# [4] = change in splice reporter luminescence, either direction, cell-based, HEK293, spliceosome inhibition project, primary screen (AID 1101); details: HEK293 splicing luciferase reporter, 24 h, higher = more signal, called active from +8 up or from −8 down;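 further: HEK293 cells carrying a splicing-competent luciferase reporter gene; test concentration not given here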
# [5] = target: Fibroblast growth factor 10 (Homo sapiens) (UniProt O15520); assay: compounds binding fibroblast growth factor 10 – biochemical, small-molecule microarray, 635 nm fluorescence, primary screen (AID 1102); details: FGF10 binding, fluorescence 635 nm, higher = more signal
# [6] = tested on: glycogen synthase kinase-3 (GSK3A per assay name; protocol says GSK3B); assay: compounds binding glycogen synthase kinase-3 – biochemical, small-molecule microarray, 635 nm fluorescence, GSK3A, primary screen (AID 1103); details: fluorescence 635 nm, higher = more signal; further: the record names both GSK3A and GSK3B
# [7] = target: Epidermal growth factor receptor (Homo sapiens) (UniProt P00533); assay: compounds binding epidermal growth factor receptor – biochemical, small-molecule microarray, 635 nm fluorescence, primary screen (AID 1104); details: EGFR binding, higher = more signal;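 further: score merges 667 nm emission intensity with spot signal to noise over triplicate slides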
# [8] = target: Follistatin-related protein 3 (Homo sapiens) (UniProt O95633); assay: compounds binding follistatin-related protein 3 – biochemical, small-molecule microarray, 635 nm fluorescence, primary screen (AID 1105); details: FSTL3 binding, higher = more signal;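 further: score merges emission near 667 nm and signal to noise per printed spot across three slides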
# [9] = target: Dickkopf-related protein 1 (Homo sapiens) (UniProt O94907); assay: small molecules binding DKK1 protein – biochemical, small-molecule microarray, 635 nm fluorescence scan, primary screen (AID 1106); details: higher = more signal;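 further: score merges emission near 667 nm with signal to noise over three replicate slides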
# [10] = tested on: Inhibin beta A chain (activin A); assay: small molecules binding activin A – biochemical, small-molecule microarray, 635 nm fluorescence scan, primary screen (AID 1107); details: INHBA, higher = more signal;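 further: mouse activin A protein probed at 4.33 µg/mL on printed slides; score merges bound-protein fluorescence near 667 nm with spot signal-to-noise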
# Sequence of Dickkopf-related protein 1 (Homo sapiens) (O94907 whole entry, looked up): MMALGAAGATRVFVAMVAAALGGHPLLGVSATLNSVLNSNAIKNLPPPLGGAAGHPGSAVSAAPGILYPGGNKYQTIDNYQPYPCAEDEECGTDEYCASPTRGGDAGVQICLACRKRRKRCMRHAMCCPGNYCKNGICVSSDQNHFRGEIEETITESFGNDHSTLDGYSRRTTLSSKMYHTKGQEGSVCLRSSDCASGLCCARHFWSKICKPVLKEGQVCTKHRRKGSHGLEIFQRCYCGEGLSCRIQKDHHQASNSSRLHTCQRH
# Sequence of Follistatin-related protein 3 (Homo sapiens) (O95633 whole entry, looked up): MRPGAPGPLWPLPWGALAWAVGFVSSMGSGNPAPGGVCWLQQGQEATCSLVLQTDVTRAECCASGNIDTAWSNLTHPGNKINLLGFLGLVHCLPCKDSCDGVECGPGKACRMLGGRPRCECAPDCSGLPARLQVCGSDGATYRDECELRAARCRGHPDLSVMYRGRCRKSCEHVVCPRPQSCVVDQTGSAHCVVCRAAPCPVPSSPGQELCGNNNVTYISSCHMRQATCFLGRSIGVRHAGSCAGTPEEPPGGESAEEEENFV
# Sequence of Epidermal growth factor receptor (Homo sapiens) (P00533 whole entry, looked up): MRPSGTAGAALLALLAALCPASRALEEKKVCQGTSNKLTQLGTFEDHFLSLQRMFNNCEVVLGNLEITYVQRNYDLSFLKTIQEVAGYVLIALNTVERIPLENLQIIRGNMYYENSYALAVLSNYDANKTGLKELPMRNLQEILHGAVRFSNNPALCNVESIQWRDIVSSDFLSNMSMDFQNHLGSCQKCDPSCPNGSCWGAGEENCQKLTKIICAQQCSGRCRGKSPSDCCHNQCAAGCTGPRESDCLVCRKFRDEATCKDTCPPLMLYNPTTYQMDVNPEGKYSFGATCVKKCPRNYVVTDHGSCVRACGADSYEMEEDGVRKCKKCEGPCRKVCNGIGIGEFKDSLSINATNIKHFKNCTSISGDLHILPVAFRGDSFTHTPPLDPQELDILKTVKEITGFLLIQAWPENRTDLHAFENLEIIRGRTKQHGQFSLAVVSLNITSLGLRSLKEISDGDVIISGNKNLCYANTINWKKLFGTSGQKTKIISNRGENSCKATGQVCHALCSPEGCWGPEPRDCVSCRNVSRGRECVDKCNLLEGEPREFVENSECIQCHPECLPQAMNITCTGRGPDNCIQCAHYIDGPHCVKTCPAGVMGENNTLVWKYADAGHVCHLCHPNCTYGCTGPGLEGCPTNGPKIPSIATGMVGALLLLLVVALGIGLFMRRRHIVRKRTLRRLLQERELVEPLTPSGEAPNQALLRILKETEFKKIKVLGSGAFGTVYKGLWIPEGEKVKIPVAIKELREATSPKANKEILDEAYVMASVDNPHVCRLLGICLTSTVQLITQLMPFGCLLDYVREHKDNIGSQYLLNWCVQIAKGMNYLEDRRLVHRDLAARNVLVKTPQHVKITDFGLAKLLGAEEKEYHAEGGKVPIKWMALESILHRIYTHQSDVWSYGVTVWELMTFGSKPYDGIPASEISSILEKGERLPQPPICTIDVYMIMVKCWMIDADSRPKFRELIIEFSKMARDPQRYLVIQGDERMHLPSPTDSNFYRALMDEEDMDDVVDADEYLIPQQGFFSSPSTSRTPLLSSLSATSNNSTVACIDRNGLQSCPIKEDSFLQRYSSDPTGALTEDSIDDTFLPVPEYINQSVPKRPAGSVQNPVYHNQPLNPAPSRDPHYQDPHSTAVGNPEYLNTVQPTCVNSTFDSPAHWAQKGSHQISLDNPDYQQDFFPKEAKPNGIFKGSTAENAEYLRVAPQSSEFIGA
# Sequence of Fibroblast growth factor 10 (Homo sapiens) (O15520 whole entry, looked up): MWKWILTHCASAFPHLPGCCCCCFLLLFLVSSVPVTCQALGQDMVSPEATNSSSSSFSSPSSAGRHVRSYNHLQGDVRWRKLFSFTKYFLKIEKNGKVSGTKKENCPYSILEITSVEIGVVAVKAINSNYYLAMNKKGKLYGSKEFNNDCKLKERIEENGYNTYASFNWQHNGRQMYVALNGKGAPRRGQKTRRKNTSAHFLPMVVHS
Compound,composite z-score [1],composite z-score [2],composite z-score [3],z-score [4],composite z-score [5],composite z-score [6],composite z-score [7],composite z-score [8],composite z-score [9],composite z-score [10]
COC(=O)C1(CC(C)C)C=C2C(=C(C(C)C)C(=O)C2C)CN1 (stereo not given),-0.573,0.834,0.937,1.97 (inactive),-0.296,-2,-0.961,-0.771,-0.871,1.34
O=C1C2C=CC(C(O)c3cccc(O)c3)N(Nc3ccccc3F)C2C(=O)N1c1ccccc1 (stereo not given),1.86,-0.143,0.247,-3.1 (inactive),-0.177,-0.127,-0.175,0.338,-0.128,0.452
CC(C)(C)OC(=O)CC[C@]1(C(=O)N2CCOCC2)N=C(c2ccc(OCCCO)cc2)O[C@H]1c1ccccc1CN=[N+]=[N-],1.61,0.528,0.885,-0.371 (inactive),1.4,1.32,-0.0261,1.08,-0.0465,0.543
COCCOC(=O)N1C(=O)[C@@]2(c3cc(C#CC4(O)CCCCCC4)ccc31)[C@H](c1ccc(OCCO)cc1)N1[C@H](c3ccccc3)[C@H](c3ccccc3)OC(=O)[C@H]1[C@@H]2C(N)=O,1.37,0.0809,0.0419,-1.47 (inactive),1.14,1.31,0.883,1.22,0.617,1
CN(C)CCCC[C@@H]1NC(=O)[C@@H]2C[C@H](C(=O)NCCCCCCNC(=O)CS)[C@H](c3cccc(OCCO)c3)N2C1=O,1.59,0.0307,0.358,-0.162 (inactive),0.419,0.842,-0.247,-0.0613,0.735,-0.0529
COC(=O)c1ccc([C@H](NC(=O)c2ccccc2)[C@]2(C)C[C@H]2C2CCCCC2)cc1,0.135,0.343,1.24,0.736 (inactive),0.225,0.0377,-0.133,0.4,-0.532,0.795
CN1C=C(C(=O)OCCS(C)(=O)=O)C(C(=O)OCCS(C)(=O)=O)=CC(CCCO)=CC1c1ccc(CN2CCCC2)cc1 (stereo not given),0.867,0.633,0.539,-0.0863 (inactive),1.27,1.3,0.566,1.32,0.602,0.969
COc1ccc(C#Cc2ccc3c(c2)[C@]2(C(=O)N3)[C@H](C(=O)Nc3nc4ccccc4s3)[C@H]3C(=O)O[C@H](c4ccccc4)[C@H](c4ccccc4)N3[C@@H]2c2ccc(OCCO)cc2)cc1,0.937,0.72,0.766,-0.126 (inactive),1.17,1.3,0.209,1.13,0.629,-0.37
COc1cccc(OC)c1C(=O)O[C@H]1[C@@H]2OC(=O)[C@H](Cc3cccc(Br)c3)C/C=C/C[C@@H](Cc3cccc(Br)c3)C(=O)O[C@H]2[C@@H](OC)O[C@@H]1CO,-0.178,0.281,0.325,0.0705 (inactive),0.927,0.277,-0.0525,0.735,0.298,0.42
CC(C)C[C@@H]1NC(=O)[C@H]2C[C@@H](C(=O)NCCCCCNC(=O)CS)[C@@H](c3ccc(O)cc3)N2C1=O,1.56,-0.0363,0.203,0.0983 (inactive),1.08,1.33,0.521,0.848,1.01,0.0563
[N-]=[N+]=NCc1ccccc1[C@H]1OC(c2ccc(OCCCO)cc2)=N[C@@]1(Cc1ccccc1)C(=O)N1CCOCC1,1.25,0.721,0.884,-0.991 (inactive),1.37,1.33,0.0968,0.808,-0.0244,-0.303
COCCOC(=O)N1C(=O)[C@@]2(c3cc(C#CC4=CCCCC4)ccc31)[C@H](C(=O)N1CCc3cc(OC)c(OC)cc3C1)[C@H]1C(=O)O[C@H](c3ccccc3)[C@H](c3ccccc3)N1[C@@H]2c1ccc(O)cc1,1.04,0.26,-0.0061,-0.258 (inactive),0.438,1.12,1.32,0.583,0.391,0.732
CC(C)C[C@@H]1NC(=O)C([C@@H](C)OCc2ccccc2)NC(=O)[C@@]23C(=O)N[C@@H](Cc4ccccc4)C2[C@H](C)[C@@]2(C)O[C@H]2C3/C=C/CC/C=C/CNC1=O (stereo not given in full),1.38,-0.309,-0.475,-1.62 (inactive),0.699,0.517,0.432,0.721,0.445,1.13
CC(C)[C@@H](C(=O)O)n1cc(-c2ccccc2)nn1,0.377,0.824,0.69,0.317 (inactive),0.737,1.27,0.262,0.256,0.0435,0.48
CC(C)c1ccc(NN2C(C(O)C(C)C)C=CC3C(=O)N(c4ccccc4)C(=O)C32)cc1 (stereo not given),1.06,1.26,1.14,0.437 (inactive),0.651,1.31,0.389,0.926,-0.103,0.496
O=C1N(CCS(=O)(=O)c2ccccc2)c2ccccc2[C@@H]2OC(c3ccc(OCCCO)cc3)=N[C@]12CCS(=O)(=O)c1ccccc1,0.982,0.753,0.585,-0.254 (inactive),0.989,1.26,0.917,1.42,1.16,0.878

Compound,composite z-score [1],composite z-score [2],composite z-score [3],z-score [4],composite z-score [5],composite z-score [6],composite z-score [7],composite z-score [8],composite z-score [9],composite z-score [10]
COCCOC(=O)N1C(=O)[C@@]2(c3cc(C#CCCO)ccc31)[C@H](c1ccccc1OCCO)N1[C@H](c3ccccc3)[C@H](c3ccccc3)OC(=O)[C@H]1[C@@H]2C(=O)N1CCc2cc(OC)c(OC)cc2C1,1.12,0.161,0.395,-0.221 (inactive),1.34,1.28,0.529,1.39,0.421,0.504
COc1cc2c(cc1O)C(c1ccc(CN3CCCC3)cc1)N(Cc1cccc(OC(F)(F)F)c1)CC2 (stereo not given),1.02,0.422,0.414,-2.59 (inactive),0.15,0.213,0.576,0.81,0.36,1.44
N#Cc1ccc(C(O)C2C=CC3C(=O)N(c4ccccc4)C(=O)C3N2Nc2ccc([N+](=O)[O-])cc2)cc1 (stereo not given),1.37,0.904,1.16,0.448 (inactive),0.395,1.09,-0.175,0.516,-0.274,0.958
CCCCC(=C=CC[C@@H](O)c1cccc(OCCO)c1)CCO,1.36,-0.252,0.254,0.413 (inactive),0.504,-0.224,-0.556,-0.254,-0.591,0.134
CC(C)C[C@@H]1NC(=O)[C@@H]2C[C@H](C(=O)NCCCC[N+](C)(C)C)[C@H](c3ccc(O)cc3)N2C1=O,1.39,-0.0913,-0.587,0.438 (inactive),1.3,0.896,0.81,1.56,1.79,-0.531
C=C(/C(=C/C[C@@H](OC(C)=O)c1ccccc1OCCO)c1cc(C(=O)OC)ccc1OC)C(C)C,1.08,-0.114,-0.242,0.314 (inactive),0.419,0.115,-0.209,-0.0844,0.0006,0.772
C=CCNC(=O)[C@@H]1[C@H]2C(=O)O[C@H](c3ccccc3)[C@H](c3ccccc3)N2[C@H](c2ccc(O)cc2)[C@@]12C(=O)Nc1ccc(C#CC3(O)CCCCCC3)cc12,1.1,-0.0065,-0.0122,0.405 (inactive),0.746,-0.206,0.348,0.196,0.446,-0.195
CCC[C@@H]1C=C(C(=O)OCC)[C@H](c2ccccc2)N1S(=O)(=O)c1ccc(C)cc1,0.58,0.852,1.02,-0.141 (inactive),0.977,1.32,0.623,1.25,0.117,0.789
C/C=C/CN(C(=O)C#Cc1ccccc1)[C@H](CO[Si](C)(C)C(C)(C)C)c1ccccc1,-0.435,-0.65,-0.169,-3.21 (inactive),-1.27,-0.0745,-1.37,-1.44,-0.72,1.19
Cc1ccc(S[C@]2(C(=O)NCC(F)(F)F)CC(=O)N(C3CCCCC3)[C@@H]2c2ccc(CO)cc2)cc1,1.58,0.433,0.83,0.113 (inactive),0.162,-0.374,-0.235,-0.517,-1.09,-0.0076
COCCOC(=O)N1C(=O)[C@@]2(c3ccccc31)[C@H](C(=O)N1CCCCCCC1)[C@H]1C(=O)O[C@H](c3ccccc3)[C@H](c3ccccc3)N1[C@@H]2c1ccc(O)cc1,1.86,2.77,1.76,-0.216 (inactive),1.38,1.35,1.32,1.68,1.93,1.92
COC(=O)[C@@H]1N=C(c2ccc(OCCCO)cc2)O[C@@H]1c1ccccc1CN=[N+]=[N-],-0.418,0.502,1.2,0.0193 (inactive),-0.648,-1.01,-0.428,-0.547,-1.36,0.778
COCCCN1C(=O)[C@@]2(Cc3ccccc31)c1ccccc1C(=O)N(Cc1ccccc1OC)[C@H]2c1ccc(CO)cc1,-0.909,0.612,0.9,0.307 (inactive),-0.426,-0.428,-0.352,0.154,0.514,0.157
[N-]=[N+]=NCc1ccccc1C[C@]1(C(=O)O)COC(c2ccc(OCCCO)cc2)=N1,0.991,0.261,1.12,0.544 (inactive),-0.472,-1.19,-0.756,-0.757,-1.27,0.616
COCCOC(=O)N1C(=O)[C@@]2(c3cc(C#CCNC(N)=O)ccc31)[C@H](C(=O)NC[C@H](O)c1ccccc1)[C@H]1C(=O)O[C@H](c3ccccc3)[C@H](c3ccccc3)N1[C@@H]2c1ccc(OCCO)cc1,1.44,0.398,0.782,-0.204 (inactive),0.872,0.939,0.565,0.898,0.301,0.649
COC(=O)[C@@]1(Cc2ccc(OC)cc2)[C@H]2c3cc(C(=O)N4CCCC4)n(CCc4ccc(OC)c(Br)c4)c3C[C@H]2CN1C(=O)c1ccccc1,1.31,0.801,0.904,-0.947 (inactive),0.714,-0.199,0.0993,-0.457,-0.858,1.03
